The test system of experiment [1] is Zika virus NS2B-NS3 protease. The experiment is described as follows: Primary screen GU AMC qHTS for Zika virus inhibitors (AID 1347154).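 Note: 0% = no-inhibitor control and -100% = no-enzyme control; nearly all actives have a fitted effect of over 70% in size.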 The essentials: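 Fluorogenic AMC-substrate cleavage by noncovalent NS2B-NS3 protease complex (25 nM, pH 8.0 Tris buffer with Tween 20) followed for 15 minutes at room temperature (~20% conversion). Percent inhibition from ex340/em450 signal change, fitted by 4-parameter Hill equation.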
(In general: Quantitative high-throughput screening tests each substance at several concentrations.)

A short description of experiment [2]: Primary qHTS for small molecule stabilizers of the endoplasmic reticulum resident proteome: Secreted ER Calcium Modulated Protein (SERCaMP) assay (AID 1508630). Note: % is set by controls: 0 for no effect and ±100 for the full control effect. The essentials: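 GLuc-SERCaMP-expressing SH-SY5Y cells, pretreated 16 h with compound, are challenged with thapsigargin to empty ER calcium stores; after 4 h, coelenterazine is added directly to the medium and luminescence is imaged.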

A short description of experiment [3]: qHTS Assay for Lipid Storage Modulators (AID 1519; calls by dose curve). Conditions: Drosophila S3 cells, BODIPY lipid droplet/cell ratio, laser cytometry, cells loaded with oleic acid; for activity change, negative = inhibition: at 57.5 µM (top of the series). The essentials: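 Cells seeded at 5,000 per well were treated with compounds over a concentration series and loaded with oleic acid (400 uM, as added). Lipid droplet fluorescence (488 nm excitation, 500-530 nm channel) was read by laser-scanning cytometry and normalized to 20 uM Triacsin C.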

Experiment [4] has as its target Ubiquitin carboxyl-terminal hydrolase 1 (Homo sapiens) (UniProt O94782). The experiment is described as follows: Inhibitors of USP1/UAF1: Pilot qHTS (AID 504865).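 Note: rhodamine fluorescence freed from ubiquitin-rhodamine substrate followed over time; top concentration of the series differs between compounds; % is set by controls: 0 for no effect and ±100 for the full control effect; nearly all actives have a fitted effect of over 35% in size.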 The essentials:
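Deubiquitinase activity followed as kinetic rhodamine fluorescence release from 150 nM Ub-Rho. 1 nM USP1/UAF1 with compound, after 15 min room-temperature preincubation, in HEPES pH 7.8 buffer containing TCEP, EDTA, BSA and Tween-20.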

Experiment [5] concerns the target DNA dC->dU-editing enzyme APOBEC-3G (Homo sapiens) (UniProt Q9HC16). The experiment in a line: qHTS for inhibitors of Vif-A3G interactions: Validation (AID 588379). Note: 0% is about no effect. The essentials:
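HeLa cells stably expressing Vif and A3G-eYFP, 700 cells/well, incubated overnight at 37 deg C, then exposed to compound overnight at 37 deg C. Inhibition of Vif-mediated degradation read as increased yellow fluorescence (Ex 488/Em 500-530) by laser-scanning cytometry.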

In experiment [6] the target is Mitogen-activated protein kinase 10 (Mus musculus) (UniProt Q61831). The experiment in a line: JNK3 AlphaScreen Assay (AID 530; active = well fitted curve in either direction with a large enough effect, not every such curve was filed as active;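 note: kinase came from lysate of stimulated human HepG2 cells; signal reports phosphorylation of biotinylated GST-cJun 1-79 at Ser73 with 10 µM ATP; % is set by controls: 0 for no effect and ±100 for the full control effect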). The essentials: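 Compound titrations were preincubated 15 minutes at room temperature with substrate, antibody and pre-activated JNK3-containing HepG2 lysate. Reactions were started with 10 uM ATP and stopped with EDTA-containing bead buffer for AlphaScreen detection.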
For orientation: Bead proximity is the source of the signal in Alpha formats.

Experiment [7] deals with 3',5'-cyclic-AMP phosphodiesterase 4B (Homo sapiens) (UniProt Q07343). The experiment in a line: qHTS Assay for Inhibitors of PDE-IV (AID 607; active = well fitted activation curve with a large enough effect in the main read-out, with a control signal flat, not every such curve was filed as active; note: % of control where 0% means no effect). The essentials:
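The readout is membrane depolarisation from a cAMP-sensing CNG channel, detected with a potential dye at ex 535/em 590. Cells were HEK293-derived (endogenous PDE-IV) at 1000 cells/well, titrated up to 22.9 uM final.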

Experiment [8] can be described thus: AP1 Signaling Pathway (AID 357; active = well fitted curve in either direction with a large enough effect, not every such curve was filed as active;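 note: ME-180 reporter cells stimulated with EGF at its EC50 level; % is set by controls: 0 for no effect and ±100 for the full control effect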). The conditions noted are these: ME-180 AP-1-bla reporter, EGF-induced, beta-lactamase ratio, 5 h; at 38 µM (top of the series). The essentials: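 AP-1-bla ME-180 cells, Opti-MEM + 0.5% dialyzed FBS, plated overnight 37 °C. Cpd titration + EC50 EGF, 5 h 37 °C. CCF4 2.5 h RT; ex 405, em 460/530 ratio → %activity, AC50.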
Experiment [9] can be described thus: NFAT Signaling Pathway (AID 444; active = well fitted curve in either direction with a large enough effect, not every such curve was filed as active;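 note: carbachol stimulus at about its EC50 of 1 µM final; % is set by controls: 0 for no effect and ±100 for the full control effect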). Conditions: Jurkat NFAT-bla M1, carbachol, beta-lactamase ratio, 5 h; at 38 µM (top of the series). The essentials:
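Read-out: CCF4 FRET ratio (460 nm/530 nm) after 1 h RT dye loading, used for %activity and AC50 from titration series. Cells: Jurkat NFAT-β-lactamase/M1 line, treated with compound plus 1 uM carbachol for 5 h, 37 °C.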

The nature of experiment [10]: Stat Signaling Pathway (AID 446; active = well fitted curve in either direction with a large enough effect, not every such curve was filed as active). Conditions: ME-180 SIE beta-lactamase reporter, IL-6 stimulated, 5 h; at 38 µM (top of the series). The essentials: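 Screening format detects activators and inhibitors alike: ME-180 SIE-bla cells stimulated at 40 pM IL-6 for 5 hrs with compound, then dual-emission beta-lactamase read at 405 nm excitation.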
Experiment [11] addresses Glucocorticoid receptor (Homo sapiens) (UniProt P04150). The experiment in a line: GR-GFP Redistribution (AID 450;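 active = compounds whose dose series gives a full or clear partial fitted curve of increased nuclear translocation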; note: potency is the fitted concentration of half-maximal effect). Conditions: U2OS GR-GFP nuclear translocation, laser cytometry, 2 h.
For experiment [12] the target is unchanged. The experiment in a line: GR-EFC Redistribution (AID 451; calls by dose curve; note: potency is the fitted concentration of half-maximal effect). The conditions noted are these: CHO-K1 GR-EFC translocation, beta-gal luminescence, 2 h. The essentials:
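Translocation of GR-ED fusion to nuclear EA restores b-gal, read by luminescence after 1 h room-temperature detection. Engineered CHO-K1 biosensor cells, 1,000/well, exposed 2 h at 37 C to titrations up to 46 uM final.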

Experiment [13] deals with Cytochrome P450 3A4 (Homo sapiens) (UniProt P08684). The experiment is described as follows: qHTS Assay for Inhibitors and Substrates of Cytochrome P450 3A4 (AID 884). Note: nearly all actives have a fitted effect of over 50% in size. Note: potency is the fitted concentration of half-maximal effect. The essentials:
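20 nM human CYP3A4 with 25 uM Luciferin-PPXE (at KM) in 200 mM KPO4, preincubated 10 min with compound; NADPH regeneration started a 60 min RT reaction. Luciferin detected by luminescence, normalized to 57 uM ketoconazole as full inhibition.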

For experiment [14] the target is unchanged. The experiment in a line: qHTS Assay for Activators of Cytochrome P450 3A4 (AID 885). Note: nearly all actives have a fitted effect of over 65% in size. The essentials:
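Steps: enzyme/substrate mix dispensed; compound added, 10 min RT; NADPH regeneration solution added, 60 min RT; luciferin detection buffer stops reaction; 20 min later luminescence measured.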

Experiment [15] concerns the target Cytochrome P450 2D6 (Homo sapiens) (UniProt P10635). The experiment is described as follows: qHTS Assay for Inhibitors and Substrates of Cytochrome P450 2D6 (AID 891). Note: nearly all actives have a fitted effect of over 60% in size. Note: potency is the fitted concentration of half-maximal effect. The essentials:
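Human CYP2D6 (5 nM) with 30 uM Luciferin-ME EGE (at Km) in 100 mM KPO4, compound preincubated 10 min, then NADPH regeneration system for 60 min at room temperature. Luciferin read by luminescence; normalized to 1.43 uM quinidine.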

For experiment [16], the target named is Cytochrome P450 2C19 (Homo sapiens) (UniProt P33261). The experiment is described as follows: qHTS Assay for Inhibitors and Substrates of Cytochrome P450 2C19 (AID 899). Note: potency is the fitted concentration of half-maximal effect; nearly all actives have a fitted effect of over 60% in size. The essentials:
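Reactions contain 5nM enzyme, 10uM Luciferin-H EGE (KM) and 50mM KPO4; compound preincubates 10 min at 37C, NADPH regeneration starts turnover for 60 min. Luminescence after detection reagent gives activity.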

Experiment [17] concerns the target Pyruvate kinase (Leishmania mexicana) (UniProt Q27686). The experiment in a line: qHTS Validation Assay for Inhibitors of Leishmania Mexicana Pyruvate Kinase (AID 945).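 Note: 0% = DMSO only neutral control wells.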 The essentials:
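qHTS eight-point titrations against 0.2 nM LmPYK (E451W) in imidazole buffer pH 7.2 with 0.5 mM PEP, 0.1 mM ADP; 1 h, room temperature. Readout: PKLight luminescence, normalized to neutral DMSO wells.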

Experiment [18] has as its target Pyruvate kinase PKM (Homo sapiens) (UniProt P14618). The experiment is described as follows: qHTS Assay for Activators of Human Muscle Pyruvate Kinase (AID 954; active = well fitted curve in the direction sought with a large enough effect, not every such curve was filed as active;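 note: 0% = uninhibited enzyme and -100% = no enzyme or full thiadiazolimine inhibition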). The essentials: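 Reaction: 0.1 nM purified PKM2 with 0.5 mM phosphoenolpyruvate and 0.1 mM ADP, room temperature, 1 h. Readout: luciferase-based ATP luminescence after stop reagent. Activators judged against a 0.3 nM enzyme column.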

Experiment [19] deals with alpha-glucosidase (Oryza sativa, rice) (UniProt Q653V4). The experiment is described as follows: Counterscreen for Glucocerebrosidase Inhibitors: qHTS Assay for Rice alpha-Glucosidase at pH 5.0 (AID 997).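 Note: 0% = full activity with enzyme and -100% = basal without enzyme.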 The essentials:
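Rice alpha-glucosidase (4 nM final) with 400 uM 4-methylumbelliferyl-alpha-D-glucopyranoside in citrate buffer pH 5.0, 20 min at room temperature, stopped at pH 10; fluorescence 365/440 nm, compounds 0.7 nM–77 uM, AC50 from Hill fits.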

Experiment [20] concerns the target Cytochrome P450 1A2 (Homo sapiens) (UniProt P05177). The experiment is described as follows: p450-cyp1a2 (AID 410; calls by dose curve; note: potency is the fitted concentration of half-maximal effect). The essentials:
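Luminescent readout of luciferin formed from Luciferin-ME by human CYP1A2; data normalized against complete inhibition by 57 uM furafylline. Enzyme 20nM, substrate 100uM at Km, 100mM KPO4 buffer, 60 min reaction at room temperature.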

[21] abbreviates: measured here: cell count channel max response.
Setting [22] is: measured here: lipid channel max response.

The values that follow come from PubChem BioAssay (NCATS).

Structures are written as SMILES. Values joined by “and” are separate entries in the source; they are usually repeats but may differ in a detail not shown here. Equal values may be shown once. Results filed as inconclusive are left out. Active and inactive are the calls of the source. Unless noted, calls come from the whole dose curve; as a rule, active = well fitted curve in the direction sought with a large enough effect; inconclusive = small, poorly fitted or top-dose-only effect, or another doubt; inactive = no such curve, though single readings can be large; an effect the other way counts as inactive or inconclusive. A value given as a limit tells only on which side of the number the result lay.

Chain of 3',5'-cyclic-AMP phosphodiesterase 4B (Homo sapiens) (Q07343 whole entry, looked up): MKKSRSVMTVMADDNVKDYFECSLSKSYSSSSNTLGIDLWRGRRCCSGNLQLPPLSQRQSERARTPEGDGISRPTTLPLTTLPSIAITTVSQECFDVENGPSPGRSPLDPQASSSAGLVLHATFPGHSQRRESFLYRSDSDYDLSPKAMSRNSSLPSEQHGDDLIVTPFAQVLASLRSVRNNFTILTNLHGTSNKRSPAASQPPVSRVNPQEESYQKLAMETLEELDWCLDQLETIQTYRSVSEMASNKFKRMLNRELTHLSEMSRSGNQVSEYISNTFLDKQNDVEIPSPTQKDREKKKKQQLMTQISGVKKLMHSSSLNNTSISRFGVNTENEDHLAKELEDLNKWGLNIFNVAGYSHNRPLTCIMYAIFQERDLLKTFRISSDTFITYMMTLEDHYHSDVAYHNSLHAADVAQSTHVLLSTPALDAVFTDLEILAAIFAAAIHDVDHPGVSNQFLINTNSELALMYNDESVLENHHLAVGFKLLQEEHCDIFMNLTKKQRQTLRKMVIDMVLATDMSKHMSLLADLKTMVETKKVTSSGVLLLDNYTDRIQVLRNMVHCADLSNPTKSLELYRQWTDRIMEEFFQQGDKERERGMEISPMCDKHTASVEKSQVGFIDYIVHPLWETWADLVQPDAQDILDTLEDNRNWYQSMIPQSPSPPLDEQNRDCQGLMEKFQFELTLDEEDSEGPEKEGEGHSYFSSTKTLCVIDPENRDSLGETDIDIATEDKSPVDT
Chain of Cytochrome P450 3A4 (Homo sapiens) (P08684 whole entry, looked up): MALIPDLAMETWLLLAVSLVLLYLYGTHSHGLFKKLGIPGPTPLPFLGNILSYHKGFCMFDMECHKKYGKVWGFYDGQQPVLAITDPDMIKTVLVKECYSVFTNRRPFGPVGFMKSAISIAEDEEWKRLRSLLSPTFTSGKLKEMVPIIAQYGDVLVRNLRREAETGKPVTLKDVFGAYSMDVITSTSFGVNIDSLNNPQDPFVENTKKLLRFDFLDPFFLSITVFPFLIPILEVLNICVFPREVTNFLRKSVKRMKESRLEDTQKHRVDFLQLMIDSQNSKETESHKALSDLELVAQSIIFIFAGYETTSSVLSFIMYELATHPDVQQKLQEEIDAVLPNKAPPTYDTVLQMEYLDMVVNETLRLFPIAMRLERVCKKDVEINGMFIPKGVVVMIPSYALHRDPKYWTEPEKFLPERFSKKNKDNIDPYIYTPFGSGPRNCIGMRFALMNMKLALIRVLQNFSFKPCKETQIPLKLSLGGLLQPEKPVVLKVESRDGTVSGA
Chain of DNA dC->dU-editing enzyme APOBEC-3G (Homo sapiens) (Q9HC16 whole entry, looked up): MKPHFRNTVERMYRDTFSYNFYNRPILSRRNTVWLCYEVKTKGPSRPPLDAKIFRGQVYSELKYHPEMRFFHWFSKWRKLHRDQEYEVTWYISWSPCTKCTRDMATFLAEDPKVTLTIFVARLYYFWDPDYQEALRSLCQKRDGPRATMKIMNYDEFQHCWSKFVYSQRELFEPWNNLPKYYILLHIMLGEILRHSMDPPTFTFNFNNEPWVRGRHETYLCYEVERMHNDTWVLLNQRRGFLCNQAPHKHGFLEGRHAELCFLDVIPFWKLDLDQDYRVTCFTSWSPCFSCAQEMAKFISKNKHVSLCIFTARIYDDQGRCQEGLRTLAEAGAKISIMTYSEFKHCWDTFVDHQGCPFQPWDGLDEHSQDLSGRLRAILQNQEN
Chain of Ubiquitin carboxyl-terminal hydrolase 1 (Homo sapiens) (O94782 whole entry, looked up): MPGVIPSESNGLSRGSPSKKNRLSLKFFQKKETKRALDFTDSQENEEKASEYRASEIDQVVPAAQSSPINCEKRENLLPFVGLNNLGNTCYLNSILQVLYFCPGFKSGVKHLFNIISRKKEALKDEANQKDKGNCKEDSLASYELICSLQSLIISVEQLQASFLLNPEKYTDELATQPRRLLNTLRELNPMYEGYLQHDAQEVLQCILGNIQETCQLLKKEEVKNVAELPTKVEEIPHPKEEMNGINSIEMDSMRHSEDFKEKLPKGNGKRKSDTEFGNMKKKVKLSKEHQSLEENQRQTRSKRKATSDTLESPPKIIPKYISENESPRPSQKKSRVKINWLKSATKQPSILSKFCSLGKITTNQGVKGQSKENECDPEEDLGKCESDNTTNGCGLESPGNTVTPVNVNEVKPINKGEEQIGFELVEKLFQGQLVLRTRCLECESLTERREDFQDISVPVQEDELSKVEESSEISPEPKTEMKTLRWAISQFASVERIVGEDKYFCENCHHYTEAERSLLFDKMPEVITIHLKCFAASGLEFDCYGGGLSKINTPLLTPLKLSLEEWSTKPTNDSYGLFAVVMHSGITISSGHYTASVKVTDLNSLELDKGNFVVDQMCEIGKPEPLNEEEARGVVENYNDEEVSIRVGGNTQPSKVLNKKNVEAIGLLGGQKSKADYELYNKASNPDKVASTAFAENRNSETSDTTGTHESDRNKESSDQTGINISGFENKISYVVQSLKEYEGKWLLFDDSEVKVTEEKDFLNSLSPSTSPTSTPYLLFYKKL
Chain of Pyruvate kinase PKM (Homo sapiens) (P14618 whole entry, looked up): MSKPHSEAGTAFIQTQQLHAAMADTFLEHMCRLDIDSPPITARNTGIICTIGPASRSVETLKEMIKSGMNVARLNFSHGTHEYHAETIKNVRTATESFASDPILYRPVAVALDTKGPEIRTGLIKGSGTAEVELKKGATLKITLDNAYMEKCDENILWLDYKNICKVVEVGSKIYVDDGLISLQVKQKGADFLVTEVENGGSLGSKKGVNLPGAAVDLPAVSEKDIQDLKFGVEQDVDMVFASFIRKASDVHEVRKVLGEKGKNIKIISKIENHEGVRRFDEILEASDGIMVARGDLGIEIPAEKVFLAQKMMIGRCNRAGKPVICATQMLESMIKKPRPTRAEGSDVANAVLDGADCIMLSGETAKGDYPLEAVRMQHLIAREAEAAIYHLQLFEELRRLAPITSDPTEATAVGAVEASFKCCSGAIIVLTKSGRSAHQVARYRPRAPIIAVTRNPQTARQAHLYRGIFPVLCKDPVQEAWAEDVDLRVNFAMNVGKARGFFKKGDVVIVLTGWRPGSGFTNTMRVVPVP
Chain of Cytochrome P450 2D6 (Homo sapiens) (P10635 whole entry, looked up): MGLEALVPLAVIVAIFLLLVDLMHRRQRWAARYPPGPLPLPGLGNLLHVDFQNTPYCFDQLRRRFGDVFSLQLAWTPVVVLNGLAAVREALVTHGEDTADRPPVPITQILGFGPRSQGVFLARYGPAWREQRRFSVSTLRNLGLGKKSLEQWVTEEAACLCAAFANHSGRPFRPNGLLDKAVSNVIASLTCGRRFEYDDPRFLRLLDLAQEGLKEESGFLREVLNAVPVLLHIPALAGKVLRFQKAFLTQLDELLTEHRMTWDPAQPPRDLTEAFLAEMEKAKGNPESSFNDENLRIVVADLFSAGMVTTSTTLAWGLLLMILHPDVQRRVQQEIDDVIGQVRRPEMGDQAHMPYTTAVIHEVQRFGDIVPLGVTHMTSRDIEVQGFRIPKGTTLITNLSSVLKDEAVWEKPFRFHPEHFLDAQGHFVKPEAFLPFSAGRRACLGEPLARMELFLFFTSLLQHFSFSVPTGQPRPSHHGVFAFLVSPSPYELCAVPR
Chain of Glucocorticoid receptor (Homo sapiens) (P04150 whole entry, looked up): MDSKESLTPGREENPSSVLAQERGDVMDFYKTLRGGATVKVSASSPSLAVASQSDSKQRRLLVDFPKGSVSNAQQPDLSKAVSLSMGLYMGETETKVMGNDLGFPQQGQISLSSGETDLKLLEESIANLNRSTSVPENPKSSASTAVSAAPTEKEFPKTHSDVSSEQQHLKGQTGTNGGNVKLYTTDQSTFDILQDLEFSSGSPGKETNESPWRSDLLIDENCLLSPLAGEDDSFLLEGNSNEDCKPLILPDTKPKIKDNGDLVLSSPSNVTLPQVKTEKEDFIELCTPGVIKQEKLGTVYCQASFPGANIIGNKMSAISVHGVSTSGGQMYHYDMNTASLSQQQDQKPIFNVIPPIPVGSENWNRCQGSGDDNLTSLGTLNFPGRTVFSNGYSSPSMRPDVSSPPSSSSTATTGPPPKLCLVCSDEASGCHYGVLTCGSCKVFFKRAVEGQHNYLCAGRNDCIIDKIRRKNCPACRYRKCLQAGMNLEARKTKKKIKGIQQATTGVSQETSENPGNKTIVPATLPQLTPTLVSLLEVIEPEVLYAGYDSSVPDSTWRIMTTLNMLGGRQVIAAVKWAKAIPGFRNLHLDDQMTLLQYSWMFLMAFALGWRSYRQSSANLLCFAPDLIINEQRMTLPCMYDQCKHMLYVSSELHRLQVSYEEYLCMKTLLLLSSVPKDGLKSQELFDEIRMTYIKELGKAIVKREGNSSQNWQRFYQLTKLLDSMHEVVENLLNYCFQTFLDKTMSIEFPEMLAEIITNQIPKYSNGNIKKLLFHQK
Chain of Pyruvate kinase (Leishmania mexicana) (Q27686 2-499 E452W): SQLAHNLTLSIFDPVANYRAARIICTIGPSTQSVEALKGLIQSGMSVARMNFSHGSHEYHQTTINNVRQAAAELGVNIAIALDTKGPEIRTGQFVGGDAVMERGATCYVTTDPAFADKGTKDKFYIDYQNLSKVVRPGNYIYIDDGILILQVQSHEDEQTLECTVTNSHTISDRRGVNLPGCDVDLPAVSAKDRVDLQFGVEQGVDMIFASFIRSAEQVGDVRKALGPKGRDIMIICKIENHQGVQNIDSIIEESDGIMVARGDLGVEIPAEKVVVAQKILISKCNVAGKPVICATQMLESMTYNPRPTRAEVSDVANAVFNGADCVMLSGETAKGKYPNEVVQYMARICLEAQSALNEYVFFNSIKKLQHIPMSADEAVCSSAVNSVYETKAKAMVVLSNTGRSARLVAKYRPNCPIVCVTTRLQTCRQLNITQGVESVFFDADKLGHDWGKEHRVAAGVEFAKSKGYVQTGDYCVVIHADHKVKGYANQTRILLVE

As to `CC(C)(C)n1nc(-c2ccc(Cl)cc2)c2c(N)ncnc21`, the Potency entry in [1] and in [2] was “inactive” in each case.
In the case of `C[C@H](CCC(=O)O)[C@H]1CC[C@H]2[C@H]3C(CC[C@]12C)[C@@]1(C)CC[C@@H](O)C[C@H]1C[C@H]3O` (stereo partly drawn), the activity change, negative = inhibition in [3] was -7.53% (inactive). In addition, the max response in [3] (setting [21]) was determined as 14.2%; in experiment [3] (setting [22]), 5.28%. In addition, the Potency entry in [4], in experiment [5], in experiment [1] and in experiment [2] was “inactive” throughout.
For `CCN(CC)CC1CCN(c2ncc3ncnc(Nc4ccc(F)c(Cl)c4)c3n2)CC1`, the Potency result in [1] and in experiment [2] was “inactive” in each case.
As for `COC(=O)[C@H]1[C@@H]2C[C@H]3c4[nH]c5ccccc5c4CCN3C[C@@H]2CC[C@@H]1O`, the Potency entry in experiment [6], in experiment [7], in [4], in experiment [5], in [1] and in experiment [2] was “inactive” each time. The activity change, negative = inhibition in experiment [3] is 4.47% (inactive). In addition, the max response in [3] (setting [21]) is -3.24%; in [3] (setting [22]), 4.05%.
As to `COC(=O)C1=C(C)NC(C)=C([N+](=O)[O-])[C@H]1c1ccccc1C(F)(F)F`, the values for the activity change, negative = inhibition in [8] and in [9] were -27.8% (inactive) and -15.3% (inactive), respectively. For the same molecule, the activity, negative = inhibition in experiment [10] was 13.2% (inactive). Moreover, the Potency is > 46 µM (inactive) in experiment [11]; > 46 µM (inactive) in experiment [12]; 12.6 µM (active) in [13]; 1.26 µM (active) and 158 nM (active) in experiment [16]. Besides, the Potency entry in experiment [6], in experiment [7], in experiment [14], in experiment [15], in experiment [17] and in [5] was “inactive” each time. Further, the Potency entry in experiment [1] and in experiment [2] was “inactive” in each case. The outcome in [18] and in experiment [19] was inactive.
Regarding `N#CC(=C(/N)Sc1ccccc1N)/C(C#N)=C(\N)Sc1ccccc1N`, the Potency result in experiment [1] and in experiment [2] was “inactive” throughout.
As to `C[C@@H](/C=C\c1cccc(Oc2ccc(F)cc2)c1)N(O)C(N)=O`, the activity change, negative = inhibition in [8] is -29.9% (inactive); in [9], -4.07% (inactive). Besides, the Potency in experiment [20] was 1 µM (active) and 158 nM (active); in experiment [11], > 46 µM (inactive); in experiment [12], > 46 µM (inactive); in [13], 1.26 µM (active); in experiment [15] it was 25.1 µM (active); in [16] it was 1.58 µM (active) and 3.98 µM (active). Moreover, in [10], the activity, negative = inhibition is 13.8% (inactive). The Potency entry in experiment [6], in experiment [7], in experiment [14], in [17], in experiment [5] and in experiment [1] was “inactive” throughout. In addition, in experiment [2], the Potency result was “inactive”. In addition, the call in experiment [18] and in [19] was inactive.
For the molecule `CCn1ccnc1C[C@@H]1COc2ccccc2O1`, the activity change, negative = inhibition in experiment [8] is -10% (inactive); in [9], -4.02% (inactive). Besides, the Potency in experiment [20] is 15.8 µM (active); in [11] it was > 46 µM (inactive); in experiment [12] it was > 46 µM (inactive); in experiment [15], 1.58 µM (active). The activity, negative = inhibition in experiment [10] is -3.71% (inactive). Also, the Potency entry in experiment [6], in experiment [7], in experiment [13], in [17], in experiment [5] and in [1] was “inactive” in each case. Further, the Potency result in experiment [2] was “inactive”. For the same molecule, the call in [18] and in experiment [19] was inactive.
For the molecule `CCOC(=O)[C@@]12C[C@@H]1/C(=N/O)c1ccccc1O2`, the results for the activity change, negative = inhibition in experiment [8] and in experiment [9] were -6.63% (inactive) and -7.55% (inactive), respectively. Besides, the Potency was 3.98 µM (active) and 316 nM (active) in [20]; > 46 µM (inactive) in [11]; > 46 µM (inactive) in experiment [12]. In addition, in experiment [10], the activity, negative = inhibition is -6.6% (inactive). Further, the Potency result in [6], in [7], in experiment [17], in experiment [4], in [5] and in [1] was “inactive” throughout. Also, the Potency result in [2] was “inactive”. For the same molecule, the molecule was called inactive in [18] and in experiment [19].
